HCMV inh = qHTS Assay for inhibitors of the human cytomegalovirus (HCMV); HFF cells, HCMV-luciferase reporter, 72 h; hits give low values; activity change, negative = inhibition, % at 57.5 µM; 410,000 compounds, 4.5% hits; AID 1259415, 2018; in the data active = activity change below about -60%; inconclusive = no clear call, values can overlap the other calls; inactive = above about -39%
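Steps: HFFs plated, 16 h 37C; compounds added; HCMV-luciferase added to MOI 1 PFU/cell; 72 h 37C; OneGlo reagent, 5 min room temperature; luminescence read, normalized to controls.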
LASV entry inh = qHTS for Inhibitors of binding or entry into cells for Lassa Virus; 300,000 compounds, 1.2% hits; AID 540256, 2011; Potency, µM (highest dose often 37.9 µM), inactives show at the highest dose activity change, negative = inhibition, usual class: inhibitors; Lassa virus pseudotype entry inhibition, cell reporter; calls by dose curve; tested in HEK293 cells; note: potency is the fitted concentration of half-maximal effect; nearly all actives have a fitted effect of over 50% in size
MARV entry inh = qHTS for inhibitors of binding or entry into cells for Marburg Virus; Marburg virus pseudotyped entry inhibition, cell reporter; Potency, µM (series often up to 37.8 µM), inactives show at the highest dose activity change, negative = inhibition, usual class: inhibitors; 300,000 compounds, 1.8% hits; calls by dose curve; tested in HEK293 cells; note: potency is the fitted concentration of half-maximal effect
FMDV antiviral = High Throughput Screening for Foot and Mouth Disease Virus Antivirals; FMDV antiviral cell-based qHTS; Potency, µM (titrated, usually from 57.9 µM), inactives show at the top dose activity change, negative = inhibition, usual class: inhibitors; 410,000 compounds, 1.2% hits; calls by dose curve; tested in HEK293T cells; note: read-out not given here; potency is the fitted concentration of half-maximal effect; nearly all actives have a fitted effect of over 45% in size
Starred values were filed as active, the others as inactive; ? = inconclusive; . = no result shown; [ ] = another dose, or the depositor's remark. An excerpt weighted towards active compounds, which were near 6.2% of everything screened. % is set by controls: 0 for no effect and ±100 for the full control effect.

SMILES	HCMV inh	LASV entry inh	MARV entry inh	FMDV antiviral
CSC1=Nc2ccccc2N=C(N2CCCC2)C1	-24.1	.	.	.
Oc1cc(NCCN2CCOCC2)cc2cccnc12	-87.4*	.	.	?
CCOc1cccc2sc(NC(=O)CCS(=O)(=O)c3ccccc3)nc12	.	?	10µM*	-9.0%
O=C(Cn1nc(-c2nn(CC(=O)c3ccccc3)c3[n+]2CCCCC3)[n+]2c1CCCCC2)c1ccccc1	24.4	5.9%	0.1%[46.1 µM]	0.3%
COCc1c(C(=O)NC2CCCC2)cnn1-c1nccc(-c2cccs2)n1	.	.	.	19.8%
CCCN(CCC)C1=CC(=[N+]2CCCC2)CC(C)(C)C1	-101.5*	10µM*	?	?
CN(C)CCCCOc1ccccc1-c1ccccc1	9.5	?	13µM*	10.3%
O=C(CCl)N(c1ccccc1)C1CCS(=O)(=O)C1 (stereo not given)	-102.6*	?	?	?
Cc1ccc(-n2nc(CO)c(C(=O)NC(C)c3ccccc3)n2)cc1C (stereo not given)	-63.2*	?	-3.7%[46.1 µM]	?
Cc1cc(NCCCN2CCOCC2)n2c(nc3ccccc32)c1C#N	-9.0	-0.3%	?	-18.0%
CCC/C(C)=N/NC(=O)c1ccccc1O	12.0	20.0%	8.3%	3.2%
COC(=O)c1c(C)[nH]c(O)c1C=Nc1ccc(Oc2ccccc2)cc1	-65.3*	?	16.8%[46.1 µM]	-20.3%
COc1cc(NCCCCC(C)N)c2nccc(C)c2c1 (stereo not given)	-70.6*	.	.	-24.0%
N#CCSc1nc(Nc2ccc3c(c2)OCO3)c2ccccc2n1	-63.0*	-17.3%	?	22.4µM*
NS(=O)(=O)c1ccc(N=Cc2c(O)[nH]c3ccc4ncsc4c23)cc1	.	7.05µM*	.	.
CCOc1cc(/C=C\[N+](=O)[O-])ccc1OCC(=O)Nc1ccccc1C	.	.	0.3%	25.1µM*
COc1ccc(NCc2cc3cc4c(cc3n(CC(=O)Nc3cc(C)ccc3C)c2=O)OCCO4)cc1	-73.2*	5.1%[46.1 µM]	.	-21.1%
Cc1ccc(S(=O)(=O)Oc2ccc3c(c2)O/C(=C\c2cccnc2)C3=O)cc1	.	-0.3%	?	-3.1%
CCN1CCN(c2c(S(=O)(=O)c3ccc(OC)cc3)cnc3cc(OC)c(OC)cc23)CC1	-38.7	.	?	-16.9%
O=C(NCC1CCS(=O)(=O)C1)Oc1ccccc1 (stereo not given)	-95.4*	15.6%	-1.0%	-12.0%
Cc1oc(-c2ccccc2NC(=O)c2ccccc2)nc1CNC(=O)c1cccc(-n2cccn2)c1	.	.	.	0.7%
CC1(C(=O)NCc2ccccc2)Cc2c(-c3ccc4c(c3)OCO4)ccnc2O1 (stereo not given)	-80.5*	.	.	-12.5%
CSc1ccc(/C=N\NC(=O)CNc2ccc(C)cc2)cc1	9.7	1.3µM*	-7.6%	.
COc1ccc(CNC(=O)c2c(C)oc3c2C(=O)c2ccccc2C3=O)cc1	?	-14.0%	6.2%	?
CCCCC[C@@H](C)N1C[C@H](COCc2ccccc2)Oc2cc(N3CC[C@H](N(C)C)C3)ccc2S1(=O)=O	-101.2*	.	.	1.2%
SMILES	HCMV inh	LASV entry inh	MARV entry inh	FMDV antiviral
CCC1=NN2C(=N)/C(=C\c3cccn3-c3ccc(C)c(C)c3)C(=O)N=C2S1	-39.6	6.9%[46.1 µM]	-10.6%[46.1 µM]	-24.7%
COc1ccc(C(=O)N2N=C(c3ccccc3)CC2(O)C(F)(F)F)cc1 (stereo not given)	-3.3	?	12.6µM*	-15.4%
O=C(Nc1nc(-c2ccccn2)cs1)c1ccco1	-12.6	?	?	11.9%
CCc1ccc2occ(CC(=O)Nc3ccc(C)c(C)c3)c2c1	-26.7	?	?	1.5%
CC(O)(COc1ccccc1)c1ccc2c(c1)CN(C/C=C/c1ccco1)CCO2 (stereo not given)	.	.	.	-5.2%
COC(=O)N[C@@H](C=Cc1ccccc1)[C@@H](C)[N+](=O)[O-]	.	.	2.4%[14.2 µM]	.
COC(=O)[C@@H]1[C@@H](C)N(CCc2cc(OC)c(OC)c(OC)c2)C(=O)N[C@H]1c1ccccc1	.	.	-31.0%[14.2 µM]	.
COCCOC(=O)c1[nH]c2c(c1C)C(=O)CC(c1cccs1)C2 (stereo not given)	0.0	.	.	-26.5%
Cc1ccccc1CNC(=O)Cn1cc2c(n1)-c1c(oc(C(=O)N3CCCC3)c1C)CC2	-21.5	?	.	10.6%
COCCNc1nnc(SCC(=O)Nc2sc3c(c2C(=O)c2ccccc2)CCCC3)s1	-85.7*	?	?	?
Cc1ccnc(N/N=C/c2ccccc2)n1	37.2	?	?	-3.6%
NC(=O)c1ccsc1NC(=O)c1ccc(S(=O)(=O)N2CCCc3ccccc32)cc1	-70.8*	?	?	35.5µM*
CCCSc1ncc(Cl)c(C(=O)Nc2c(C(=O)Nc3ccc(OC)cc3)oc3ccccc23)n1	-16.8	10.6%[46.1 µM]	-0.4%[46.1 µM]	-23.1%
CCN(CCC(=O)O)c1ccccc1	10.6	-13.6%	15.0%	-5.2%
CCc1ccc(NC(=O)Cn2c(=O)n(Cc3ccc(C)cc3)c(=O)c3cccnc32)cc1	7.5	.	3.9%[46.1 µM]	13.9%
N#C/C(=N\Nc1ccc([N+](=O)[O-])cc1)C(N)=S	-95.3*	?	?	-27.5%
CC(=O)N1c2ccc(S(=O)(=O)N3CCC(C(=O)Nc4cc(C)cc(C)c4)CC3)cc2CC1C (stereo not given)	-61.3*	.	.	-23.9%
CCOC(=O)c1c(CSc2ccc(C)cc2)oc2ccc(O)cc12	-37.5	?	-0.1%	22.4µM*
C[C@@H]1CCCCO[C@H](CN(C)S(=O)(=O)c2cn(C)cn2)[C@@H](C)CN([C@H](C)CO)C(=O)c2cc(NC(=O)CCCN(C)C)ccc2O1	-11.5	.	.	.
CCc1cccc(CC)c1NC(=O)NC1CCCCC1	6.7	16.1%	?	-22.6%
O=S1(=O)C=CCN1C1CCCC1	.	7.2%[46.1 µM]	.	.
O=C(O)C1CSC(c2ccccc2Cl)N1C(=O)c1ccc(Cl)cc1 (stereo not given)	-61.0*	-1.9%	?	-23.2%
CN(Cc1ccccc1F)c1nc(-c2cccnc2)nc2ccccc12	-5.6	?	?	?
Cc1ccc(C(=O)N(Cc2cc3cc4c(cc3nc2N2CCOCC2)CCC4)CC2CCCO2)cc1 (stereo not given)	.	.	.	25.2%
CCOC(=O)/C=c1\s/c(=C\c2c(OCC)ccc3ccccc23)c(=O)n1CC(=O)NCC1CCCO1 (stereo not given)	26.0	?	?	-23.1%
NNC(=O)c1cncc(Br)c1	1.2	-0.4%	-2.1%	-15.0%
CCOC(=O)c1cccc(NC(=O)c2ccc3c(c2)nnn3C2CCCC2)c1	-14.5	8.9%[46.1 µM]	.	-103.8%
Cc1ccccc1/[N+]([O-])=C/c1cccs1	-7.8	.	.	12.0%
